Most compounds without a hit are left out; they make up all but 3.9% or so of the library.
HIF-2a inh – HIF-2a reporter inhibitors, primary screen, luminescence, 786-0 RCC cells; AID 624352, 2012; hit rate 0.72% among 360,000; inhibition, % at 18.8 µM; 786-0 RCC cells HIF-2a reporter, luciferase luminescence, overnight;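 active means inhibition of the luminescence signal of 40% or more relative to plate controls, in a single-dose primary screen at 18.75 µM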
TWEAK Fn14 block – inhibitors of TWEAK-Fn14 signaling, primary screen, luciferase reporter cells, uHTS. AID 1159606, 2016. inhibition, % at 10 µM. TWEAK-stimulated Fn14 reporter cells, luciferase luminescence, 8 h. hit rate 2% among 360,000; in the data active means inhibition above about 50%
CF NFkB inh – inhibitors of PAF-induced NF-kB signaling, primary screen, cell-based, GFP fluorescence, uHTS; KKLEB NF-kB-GFP reporter, GFP fluorescence overnight; inhibition, % at 5 µM; hit rate 0.86% among 360,000; AID 588850, 2011;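 active means at least 50% inhibition at 5 µM, scaled per plate between neutral and stimulator controls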;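 further: PAF is a Pseudomonas aeruginosa culture filtrate used as stimulus; plate controls were PAF-stimulated DMSO wells for no effect and unstimulated DMSO wells for full effect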
TROY signal inh – inhibitors of TROY-driven NF-kB signaling, primary screen, Q293 LMP1-TROYcd cells, NF-kB luciferase, uHTS. hit rate 0.98% among 360,000. inhibition, % at 10 µM. Q293 LMP1-TROYcd NF-kB luciferase reporter, 4 h;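 active means compounds whose plate-normalised and pattern-corrected inhibition of the luciferase reporter signal at the single screening dose is 50% or more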
KKLEB cytotox – cytotoxicity in KKLEB CF airway cells, primary screen, cytotoxicity control for CF NF-kB inhibitor project, cell-based, uHTS, fluorescence assay plates | KKLEB CF airway cells viability, ATPlite luminescence, overnight; stronger effect = lower value; cells stimulated with P. aeruginosa culture filtrate | activity change (cytotoxicity), % at 5 µM | hit rate 0.36% among 360,000;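 active means corrected activity change at or below -50% at 5 µM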
Peg3 prom inh – Peg3 promoter-driven luciferase inhibitors, primary screen, cell-based, HeLa, luciferase luminescence; HeLa PEG-Prom luciferase reporter, overnight; inhibition, % at 20 µM; hit rate 1.7% among 360,000; AID 588405, 2011;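 active means inhibition of at least 50% at 20 µM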
* hit, by the source's call; nt = not tested or not shown.

SMILES	HIF-2a inh	TWEAK Fn14 block	CF NFkB inh	TROY signal inh	KKLEB cytotox	Peg3 prom inh
O=C(N/N=C/c1cc(Cl)ccc1O)c1ccc(Br)cc1	-43.8	-0.6	57.2*	-31.8	-31.1	45.5
CCCCOc1ccc(C(C)NC(=O)C2CCCN(S(=O)(=O)CC)C2)cc1 (configuration not stated)	0.8	7.4	-20.3	-13.4	-3.5	20.1
Cc1ccc(NC(=O)C(=O)NCc2ccccn2)cc1	-172.3	-8.4	-12.6	-52.4	12.3	-152.1
CCc1nc2ccc(C(=O)NC3CCN(Cc4ccccc4)CC3)cn2c1N(C)Cc1cccs1	10.3	-3.5	13.0	11.0	-11.0	25.9
COc1ccc(CCN=C(N)NS(=O)(=O)c2ccc(F)cc2)cc1OC	17.5	3.0	3.2	11.9	-2.7	5.4
Cc1nn(C)c(C)c1NC(=O)CSc1nc(-c2ccccc2Cl)nc2c1cnn2-c1ccccc1	18.3	10.3	29.0	-9.9	-11.5	64.6*
O=C(Nc1ccccc1)c1ccccc1Oc1ccc(C(F)(F)F)cc1[N+](=O)[O-]	6.0	38.7	-4.5	3.8	4.4	56.1*
COc1cccc2cc(C(=O)C3=C(O)C(=O)N(CCN(C)C)C3c3ccc(Cl)cc3)oc12 (configuration not stated)	12.5	60.2*	5.9	-0.6	-14.5	12.5
O=c1c2ccccc2cnn1-c1ccc2ccccc2c1	-163.3	55.0*	-9.9	15.2	-3.7	-135.2
O=C(CC(=O)c1ccncc1)c1ccccc1	-74.3	-1.9	-4.9	-56.2	3.9	-56.0
O=C(Nc1cccc(Cl)c1)Nc1ccnc(-c2cccnc2)n1	-73.4	53.5*	-107.2	17.1	9.5	78.0*
CCS(=O)(=O)N1CCC(C(=O)Oc2ccc(Br)cc2)CC1	11.0	79.2*	-9.5	-8.2	-0.5	-3.4
COc1ccc(Cl)cc1NC(=O)C1CCCN(S(=O)(=O)c2cccc3nonc23)C1 (configuration not stated)	9.1	2.2	7.4	13.4	-5.4	24.8
Cc1cc(C)cc(N2C(=O)C=CC2=O)c1	-36.3	12.8	89.0*	-8.2	-34.3	106.2*
CCCCOc1ccccc1NC(=O)CC1Nc2ccccc2NC1=O (configuration not stated)	-25.8	22.9	2.5	-17.7	16.7	3.0
CC1CN(S(=O)(=O)c2cccc(C(=O)Nc3ccccc3N3CCCCC3)c2)CC(C)O1 (configuration not stated)	12.6	15.6	26.8	-5.9	-20.4	19.4
COc1ccc(/C=N/NC(=O)c2cccc(C(=O)N/N=C/c3ccc(OC)c(OC)c3)n2)cc1OC	-2.7	-17.1	-21.0	-3.8	-3.0	13.9
CC(=O)c1cccc(NC(=O)C2CCN(S(=O)(=O)c3c(C)n[nH]c3C)CC2)c1	6.9	-7.0	0.1	-3.6	6.0	12.2
Nc1ccccc1C(=O)Nc1cccc(C(=O)O)c1	8.6	1.7	-4.4	-9.6	-8.9	20.8
Cc1ccc(-c2noc(CCC(=O)N3CCCC3)n2)cc1	-82.5	-6.3	-0.9	-55.4	2.8	-103.2
COCCn1c(SCC(=O)Nc2ccc(F)cc2)nc2c(oc3ccccc32)c1=O	10.3	-6.1	41.9	2.5	-54.2*	6.2
COc1ccc(NC(=O)c2ccc(S(=O)(=O)N(C)c3ccccc3)cc2)cc1S(=O)(=O)N1CCOCC1	13.7	10.0	-4.6	27.6	1.5	27.1
O=C(COc1ccc2ccccc2c1Br)N1CCCCC1	-226.8	-0.1	-4.6	-37.2	-7.6	-272.2
CC(C)(C=O)C1=CC(=O)c2ccccc2C1=O	41.9*	63.0*	-11.5	69.8*	-1.3	108.4*
Cc1ccc(NS(=O)(=O)c2ccc3c(c2)n(C)c(=O)n3C)cc1C	31.0	7.3	-12.7	13.9	3.9	26.6
COc1ccc(C(=O)Nn2c(SCC(=O)c3ccccc3)nc3ccccc3c2=O)cc1	15.7	91.8*	-22.8	79.6*	-3.7	-24.9
